HepG2 tox-1: HepG2 cytotoxicity, counter-screen for TGF-b inhibitors; HepG2 CAGA-GFP viability, ATP luminescence, 18 h; Potency, µM (titrated, usually from 46.1 µM), for the others: at the top dose activity change, negative = cytotoxicity, hits mostly cytotoxic; 410,000 tested, 0.76% active; AID 588856
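CellTiter-Glo luminescence gave cytotoxicity after 18 hours at 37 degrees C. The cells were HepG2 CAGA-GFP in 1% FBS DMEM, stimulated with 500 pg/mL TGF-beta after compound addition. %Activity was normalised to no-cell wells (complete cell-killing) and DMSO (no toxicity), and curves were fitted and classified.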
Gal4-VP16 FLuc: Gal4-VP16 reporter inhibition counter-screen; Drosophila S2 Gal4-VP16 UAS-luciferase, luminescence, 20 h; Potency, µM (top dose mostly 53.6 µM), inactives show at the highest dose activity, negative = inhibition, most hits filed as inhibitors; 310,000 tested, 3.5% active; AID 2546;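 further: Gal4-VP16 expression switched on by copper sulfate through the metallothionein promoter; on the % scale 0 is the no-effect control and ±100 the full control effect; nearly all actives have a fitted effect of over 50% in size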
TGFb inhibitor: blocks TGF-b signaling; Potency, µM (top dose mostly 46.1 µM), for the others: at the highest dose activity, negative = inhibition, usual class: inhibitors; 410,000 tested, 1.2% active; AID 588855; HepG2 CAGA-GFP TGF-b/SMAD3 reporter, GFP fluorescence, 18 h; TGF-beta stimulated, 500 pg/mL final; further: on the % scale 0 is the no-effect control and ±100 the full control effect; nearly all actives have a fitted effect of over 65% in size
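Using HEPG2 CAGA-GFP reporter cells at 1000 cells/well, we pinned test compounds, stimulated with recombinant TGF-beta (500 pg/mL final) and measured total well GFP after 18 h.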
ATXN2 expr inh: ATXN2 expression inhibition; HEK-293 ATXN2-luciferase reporter, luminescence, 24 h; 360,000 tested, 0.72% active; Potency, µM (series often up to 57 µM), without a hit: at the highest dose activity change, negative = inhibition, hits mostly inhibitors; further: on the % scale 0 is the no-effect control and ±100 the full control effect; nearly all actives have a fitted effect of over 55% in size
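ATXN2-luciferase reporter cells (luciferase flanked by upstream and downstream ATXN2 gene portions) were treated 24 h at 37 °C with compounds at up to 57 uM. SteadyGlo luminescence gave expression; GF-AFC fluorescence gave viability.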
RORgamma inh: blocks mouse ROR gamma transcriptional activity | P51450 | Drosophila S2 Gal4-RORgamma UAS-luciferase reporter, 20 h | Potency, µM (series often up to 53.6 µM), inactives show top-dose activity change, negative = inhibition, actives largely listed as inhibitors | 310,000 tested, 5.4% active | AID 2551; further: on the % scale 0 is the no-effect control and ±100 the full control effect; nearly all actives have a fitted effect of over 60% in size
Target sequence (P51450 whole entry, looked up, the tested form may be a part): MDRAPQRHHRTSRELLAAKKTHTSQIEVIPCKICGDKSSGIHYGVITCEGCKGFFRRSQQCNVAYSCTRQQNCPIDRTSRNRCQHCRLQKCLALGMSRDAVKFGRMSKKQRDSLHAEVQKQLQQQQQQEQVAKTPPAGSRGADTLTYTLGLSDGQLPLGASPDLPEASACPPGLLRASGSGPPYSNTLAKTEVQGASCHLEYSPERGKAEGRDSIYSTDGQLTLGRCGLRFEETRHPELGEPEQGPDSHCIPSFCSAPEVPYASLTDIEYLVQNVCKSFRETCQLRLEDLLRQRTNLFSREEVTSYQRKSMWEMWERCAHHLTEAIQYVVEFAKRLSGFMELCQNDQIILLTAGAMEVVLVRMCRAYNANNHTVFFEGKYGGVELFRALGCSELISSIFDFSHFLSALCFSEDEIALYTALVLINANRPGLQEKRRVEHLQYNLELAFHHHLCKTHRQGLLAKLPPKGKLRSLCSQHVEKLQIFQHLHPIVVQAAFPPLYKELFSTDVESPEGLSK
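Stable Schneider cell line, Gal4 DNA-binding domain fused to ROR gamma, UAS-luciferase. Cmpd 1 hr RT → CuSO4 700 uM final → 20 hr RT → luciferase reagent 10 min → luminescence.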
S2 tox: reduces viability in counter-screen for ATXN expression inhibitors. 400,000 tested, 0.49% active. AID 651635. S2 cells (HEK-293 line with an ATXN2-luciferase reporter) viability, CellTiter-Fluor protease fluorescence, 24 h. Potency, µM (titrated, usually from 56.7 µM), hits mostly cytotoxic; further: nearly all actives have a fitted effect of over 40% in size
TGFb confirm: TGF-b pathway inhibition, cherry-pick retest; HepG2 CAGA-GFP TGF-b reporter, GFP fluorescence, 18 h; cells stimulated with TGF-beta, 500 pg/mL; Potency, µM (doses to about 46.1 µM), for inactives: at the highest dose activity, negative = inhibition, hits mostly inhibitors; shares compounds with TGFb inhibitor; 1,600 tested, 63% active; further: on the % scale 0 is the no-effect control and ±100 the full control effect; nearly all actives have a fitted effect of over 65% in size
HepG2 tox-2: toxic to HepG2 cells in TGF-b counterscreen | shares compounds with TGFb inhibitor | HepG2 CAGA-GFP viability, ATP luminescence, 18 h; cells stimulated with TGF-beta, 500 pg/mL | Potency, µM (titrated, usually from 46.1 µM), inactives show top-dose activity, negative = cytotoxicity, actives largely listed as inhibitors | 1,600 tested, 27% active; further: on the % scale 0 is the no-effect control and ±100 the full control effect; nearly all actives have a fitted effect of over 70% in size
TGFb CCL64 inh: blocks TGF-b signaling in CCL64 reporter cells. shares compounds with TGFb inhibitor. CCL64 CAGA-GFP reporter, TGF-b stimulated, GFP fluorescence, 18 h. Potency, µM (highest dose often 46.1 µM), for inactives: at the highest dose activity, negative = inhibition, actives largely listed as inhibitors. 1,600 tested, 41% active; further: nearly all actives have a fitted effect of over 65% in size
COP TGFb inh: TGF-b inhibition validated with COP promoter; shares compounds with TGFb inhibitor; HepG2 COP-GFP TGF-b reporter, GFP fluorescence, 18 h; cells stimulated by added recombinant TGF-beta; Potency, µM (titrated, usually from 46.1 µM), inactives show at the highest dose activity, negative = inhibition, usual class: inhibitors; 1,600 tested, 3% active; further: nearly all actives have a fitted effect of over 70% in size
Numbers without * were called inactive; i = inactive; ? = inconclusive; nt = no result given; [ ] = another dose, or the depositor's remark. Hits are enriched below; roughly 6.1% of the tested compounds scored in any of these assays. The call rests on the fitted dose curve; in most records, active means well fitted curve in the direction sought with a large enough effect; inconclusive means small, poorly fitted or top-dose-only effect, or another doubt; inactive means no such curve, though single readings can be large; an effect the other way counts as inactive or inconclusive. Potency means the concentration at half of the fitted maximal effect.

SMILES | HepG2 tox-1 | Gal4-VP16 FLuc | TGFb inhibitor | ATXN2 expr inh | RORgamma inh | S2 tox | TGFb confirm | HepG2 tox-2 | TGFb CCL64 inh | COP TGFb inh
ClCCN(CCCl)c1ccc(/C=C/c2sc3ccccc3[n+]2CCCCI)cc1 | -15% | nt | ? | nt | nt | nt | nt | nt | nt | nt
O=C(c1cn(Cc2ccccc2F)c2ncccc12)C(F)(F)F | -4% | 0% | ? | -4% | 31% | i | ? | -8% | 0% | -1%
O=[N+]([O-])c1c(Cl)c(Cl)cc(Cl)c1Cl | nt | 5% | nt | 11%[116 µM] | 3% | i | nt | nt | nt | nt
O=C1NCN(c2ccccc2)C12CCN(C(CCc1ccccc1)c1nnnn1Cc1ccccc1)CC2 (centres undefined) | -1% | nt | 18µM* | ? | nt | ? | 15µM* | ? | 12µM* | 76%
CC(=O)c1cn(Cc2ccc(F)cc2)c2ccccc12 | -25% | -21% | ? | -27% | 31% | i | 9.2µM* | 4.1µM* | 3% | 17%
C[C@H](CO)N1C[C@H](C)[C@H](CN(C)S(=O)(=O)c2ccc(Cl)cc2)OCc2ccccc2-c2c(n(C)c3ccccc23)C1=O | -19% | nt | ? | ? | nt | ? | nt | nt | nt | nt
CCN(CCCl)c1cc(CN(C)C)cc(NC(=O)c2ccc(C(=O)Nc3cc(CN(C)C)cc(N(CC)CCCl)c3)cc2)c1 | -104% | nt | 4µM* | 0.71µM* | nt | nt | 1µM* | 1µM* | 1µM* | ?
O=C(O)c1ccc(=O)[nH]c1 | nt | nt | nt | 12% | nt | i | nt | nt | nt | nt
CCCCC[C@H]1CCCCC[C@H](O)C[C@H](O)[C@@H](O)/C=C/C(=O)O1 | nt | nt | nt | -10% | nt | i | nt | nt | nt | nt
CCOC(=O)[C@]12Cc3cc(Cl)ccc3[C@H]1N(Cc1ccccc1)C(=O)c1ccccc12 | -14% | nt | ? | -25% | nt | i | nt | nt | nt | nt
COc1ccc2[nH]c3c(c2c1)CCN1C(=O)C(CC(=O)NCc2cccc(C(F)(F)F)c2)C[C@H](C(=O)N2CCCCC2)[C@@]31C (some centres undefined) | 2% | nt | 10µM* | 0% | nt | ? | 8.2µM* | -17% | 4.6µM* | 3%
CCCSc1cc(OC)c(CCN)cc1OC | nt | nt | nt | nt | nt | i | nt | nt | nt | nt
CCCCC(=O)Cl | nt | 5% | nt | nt | 15% | nt | nt | nt | nt | nt
CNc1cc(Cl)c2nonc2c1[N+](=O)[O-] | -137% | 3.5µM* | 5.6µM* | 28µM* | 1µM* | 22µM* | 3.3µM* | 13µM* | 2.6µM* | ?
COc1ccc(C(c2nnnn2-c2ccc(OC)cc2)N2CCC(n3c(=O)[nH]c4ccccc43)CC2)cc1 (centres undefined) | -2% | nt | 11µM* | ? | nt | ? | 16µM* | -27% | 13µM* | 51%
CCOC(=O)[C@]12Cc3cc(N(C)C)ccc3[C@H]1N(Cc1ccccc1)C(=O)c1ccccc12 | -4% | nt | ? | ? | nt | ? | nt | nt | nt | nt
CC(=NCCO)c1c(O)n(C2CCCCC2)c(=O)[nH]c1=O | -9% | -17% | ? | -3% | 18% | i | nt | nt | nt | nt
CNc1ccc2oc(C[C@H]3O[C@@]4(CC[C@H]3C)O[C@H]([C@H](C)C(=O)c3ccc[nH]3)[C@H](C)C[C@H]4C)nc2c1C(=O)O | 7.1µM* | 1.3µM* | 5µM* | 8.9µM* | -9% | 7.1µM* | 2.1µM* | 1.5µM* | 1µM* | 6.5µM*
O=C1NCN(c2ccccc2)C12CCN(C(c1cc3ccccc3o1)c1nnnn1Cc1ccccc1)CC2 (centres undefined) | 0% | nt | 14µM* | ? | nt | nt | 21µM* | -20% | 15µM* | 5%
O=C1NCN(c2ccccc2)C12CCN(C(c1ccccc1)c1nnnn1Cc1ccccc1)CC2 (centres undefined) | 4% | nt | 11µM* | ? | nt | ? | 18µM* | -12% | 12µM* | -1%
O=C(Cl)/C=C/C(=O)Cl | nt | -4% | nt | nt | 16% | nt | nt | nt | nt | nt
O=C(NCCc1ccccc1)[C@@H]1CC=C[C@@H]2CCN(Cc3ccc(Cl)c(Cl)c3)C(=O)[C@@H]21 | -18% | nt | ? | -7% | nt | nt | nt | nt | nt | nt
COc1cccc(CN2CCc3nc(N4CCN(c5ncccn5)CC4)ncc3C2)c1 | -23% | nt | ? | ? | nt | ? | nt | nt | nt | nt
ClCC(Cl)CCl | nt | -1% | nt | nt | 2% | nt | nt | nt | nt | nt
CC12CCC(O)CC1CCC1C2CCC2(C)C(C3=CC(=O)OC3)CCC12O (centres undefined) | -33% | nt | 4µM* | 0.84µM* | nt | ? | 16µM* | 2.6µM* | 1.3µM* | 56%
CCC1CN2CCc3cc(OC)c(OC)cc3C2CC1CC1NCCc2c1[nH]c1ccc(O)cc21 (centres undefined) | -9% | nt | 0.089µM* | 0.0075µM* | nt | ? | 0.018µM* | 1µM* | 0.037µM* | 52%
CSCCC(c1nnnn1C1CCCCC1)N1CCC(n2c(=O)[nH]c3ccccc32)CC1 (centres undefined) | -2% | nt | 14µM* | ? | nt | ? | 26µM* | -20% | -31% | -1%
